According to PubChem BioAssay (NCATS):
Inconclusive results are not listed. Active and inactive are the calls of the source. Unless noted, the call rests on the fitted dose curve; in most records, active means well fitted curve in the direction sought with a large enough effect; inconclusive means small, poorly fitted or top-dose-only effect, or another doubt; inactive means no such curve, though single readings can be large; an effect the other way counts as inactive or inconclusive.

Legend:
[1] = qHTS Assay for Identification of Small Molecule Agonists for Thrombopoietin (TPO) Signaling Pathway (AID 917)
How it was run: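 Luciferase reporter (Glycoprotein IIb promoter) in IL-3-deprived Ba/F3 cells carrying human TPO receptor; compounds co-added with 26 pM TPO, incubated 24 h, 37 C. Steadylite luminescence measured after 10 min.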

[2] = biological target: Muscarinic acetylcholine receptor M1 (Rattus norvegicus) (UniProt P08482); assay: qHTS Assay for Antagonists of Acetylcholine Muscarinic M1 Receptor: Measurement of IP-One Response (AID 944); further: nearly all actives have a fitted effect of over 75% in size; further: potency means the concentration at half of the fitted maximal effect
Sequence of Muscarinic acetylcholine receptor M1 (Rattus norvegicus) (P08482 whole entry, looked up): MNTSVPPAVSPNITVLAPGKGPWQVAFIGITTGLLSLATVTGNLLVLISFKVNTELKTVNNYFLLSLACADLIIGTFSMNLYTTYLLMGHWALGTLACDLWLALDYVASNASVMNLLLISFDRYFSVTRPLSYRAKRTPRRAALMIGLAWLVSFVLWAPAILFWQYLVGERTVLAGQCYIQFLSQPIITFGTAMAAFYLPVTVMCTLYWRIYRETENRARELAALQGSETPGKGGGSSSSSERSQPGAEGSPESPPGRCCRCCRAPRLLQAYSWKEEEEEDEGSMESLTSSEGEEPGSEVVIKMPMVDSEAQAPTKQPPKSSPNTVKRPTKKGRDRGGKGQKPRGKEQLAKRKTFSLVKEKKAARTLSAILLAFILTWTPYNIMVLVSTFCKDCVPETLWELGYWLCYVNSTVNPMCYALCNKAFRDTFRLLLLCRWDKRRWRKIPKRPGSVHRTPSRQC
How it was run: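 IP1 accumulation measured via TR-FRET between d2-IP1 and Eu-cryptate anti-IP1 antibody after carbachol (200 nM, EC80) stimulation for 30 min; rat M1-transfected CHO cells received compound 10 min before agonist.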

[3] = biological target: Pyruvate kinase PKM (Homo sapiens) (UniProt P14618); assay: qHTS Assay for Activators of Human Muscle Pyruvate Kinase (AID 954; active means well fitted curve in the direction sought with a large enough effect, not every such curve was filed as active)
Sequence of Pyruvate kinase PKM (Homo sapiens) (P14618 whole entry, looked up): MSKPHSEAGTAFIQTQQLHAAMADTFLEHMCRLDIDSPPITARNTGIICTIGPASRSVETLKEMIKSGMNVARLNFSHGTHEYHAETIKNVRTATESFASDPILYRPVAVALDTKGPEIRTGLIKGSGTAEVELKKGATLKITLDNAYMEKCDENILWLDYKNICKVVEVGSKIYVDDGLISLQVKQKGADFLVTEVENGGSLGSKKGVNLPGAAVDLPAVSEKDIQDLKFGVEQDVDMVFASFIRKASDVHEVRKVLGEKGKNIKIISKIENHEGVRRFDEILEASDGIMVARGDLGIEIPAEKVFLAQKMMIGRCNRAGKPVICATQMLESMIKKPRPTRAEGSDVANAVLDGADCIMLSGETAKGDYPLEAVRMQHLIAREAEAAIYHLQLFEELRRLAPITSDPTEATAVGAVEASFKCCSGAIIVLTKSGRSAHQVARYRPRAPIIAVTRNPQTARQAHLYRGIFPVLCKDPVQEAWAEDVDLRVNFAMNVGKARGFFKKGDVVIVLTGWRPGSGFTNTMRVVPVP
How it was run: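 PKM2, human, >95% pure, 0.1 nM; PEP 0.5 mM (Km), ADP 0.1 mM; 50 mM imidazole pH 7.2, 50 mM KCl, 0.01% Tween 20, 0.05% BSA; 1 h RT; luciferase luminescence readout.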

[4] = biological target: ATP-dependent 6-phosphofructokinase (Trypanosoma brucei brucei) (UniProt O15648); assay: qHTS Assay to Find Inhibitors of T. brucei phosphofructokinase: hit validation (AID 492961);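 further: luminescence reports ADP formed as PFK phosphorylates fructose-6-phosphate with ATP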
Sequence of ATP-dependent 6-phosphofructokinase (Trypanosoma brucei brucei) (O15648 whole entry, looked up): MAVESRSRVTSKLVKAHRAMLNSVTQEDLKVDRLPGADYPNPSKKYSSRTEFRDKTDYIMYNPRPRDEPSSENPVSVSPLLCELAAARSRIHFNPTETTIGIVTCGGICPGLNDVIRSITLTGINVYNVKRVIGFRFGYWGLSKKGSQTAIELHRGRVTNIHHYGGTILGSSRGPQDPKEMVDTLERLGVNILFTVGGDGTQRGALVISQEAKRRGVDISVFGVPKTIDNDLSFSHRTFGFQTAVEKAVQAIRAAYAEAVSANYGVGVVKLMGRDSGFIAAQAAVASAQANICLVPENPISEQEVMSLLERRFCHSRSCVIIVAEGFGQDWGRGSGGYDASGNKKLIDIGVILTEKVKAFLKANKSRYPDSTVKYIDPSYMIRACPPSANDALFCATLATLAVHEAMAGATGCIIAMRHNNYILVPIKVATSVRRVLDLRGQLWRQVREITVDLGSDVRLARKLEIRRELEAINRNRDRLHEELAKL
How it was run: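 PFK 1.25 nM, F6P 0.5 mM, ATP 0.1 mM, MgCl2 5 mM, 0.1 M TEA pH 8.0, Tween20 0.01%, BSA 0.1%; 45 min RT. ADP-Glo two-step detection, luminescence. qHTS titration; curve fitting with curve-class categorization.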

[5] = biological target: Luciferin 4-monooxygenase (Photinus pyralis) (UniProt P08659); assay: Biochemical firefly luciferase enzyme assay for NPC (AID 624030);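 further: purified P. pyralis luciferase at 10 nM with luciferin and ATP substrate; nearly all actives have a fitted effect of over 70% in size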
Sequence of Luciferin 4-monooxygenase (Photinus pyralis) (P08659 whole entry, looked up): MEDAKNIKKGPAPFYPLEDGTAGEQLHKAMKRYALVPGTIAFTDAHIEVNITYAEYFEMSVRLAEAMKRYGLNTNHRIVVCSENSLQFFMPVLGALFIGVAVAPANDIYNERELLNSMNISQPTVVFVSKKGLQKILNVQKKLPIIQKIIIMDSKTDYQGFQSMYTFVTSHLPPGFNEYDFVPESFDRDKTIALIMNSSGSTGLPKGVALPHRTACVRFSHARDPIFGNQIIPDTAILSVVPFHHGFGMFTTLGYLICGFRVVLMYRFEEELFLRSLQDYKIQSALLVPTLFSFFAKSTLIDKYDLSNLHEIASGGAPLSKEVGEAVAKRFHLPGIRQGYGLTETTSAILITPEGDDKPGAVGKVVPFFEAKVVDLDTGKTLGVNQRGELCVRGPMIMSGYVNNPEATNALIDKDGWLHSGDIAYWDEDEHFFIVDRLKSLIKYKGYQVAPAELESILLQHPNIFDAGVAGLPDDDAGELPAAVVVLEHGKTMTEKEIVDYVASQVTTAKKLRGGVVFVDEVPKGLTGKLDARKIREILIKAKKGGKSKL
How it was run: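 Counter-screen for direct inhibition of the luciferase enzyme by approved-drug library compounds, run at 10 nM enzyme in 50 mM Tris acetate (final). Luminescence was read within 5 min of enzyme-buffer addition and normalized to PTC124 versus DMSO (0%).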

[6] = S16 Schwann cell viability assay (CellTiter-Glo assay) (AID 624031);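 further: cellular ATP luminescence as a viability measure; nearly all actives have a fitted effect of over 70% in size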
How it was run: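 CellTiter-Glo ATP luminescence counter-screen in untransfected S16 rat Schwann cells, 24h compound exposure at 37 degree Celsius after overnight seeding (500-750 cells/well); response scaled between cell-free wells and DMSO (0% activity), curves classed by r2 and magnitude.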

[7] = S16 Schwann cell PMP22 intronic element firefly luciferase assay (AID 624032); further: nearly all actives have a fitted effect of over 30% in size; further: potency means the concentration at half of the fitted maximal effect
How it was run: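 Rat S16 Schwann cells stably carrying a PMP22 intronic element-driven Fluc reporter were seeded overnight, then exposed to compounds for 24 h at 37 °C. Luminescence was normalized to PTC124 (positive control) and DMSO (0% activity).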

AS120 = assay: qHTS profiling for inhibitors of Plasmodium falciparum proliferation (AID 504749); further: nearly all actives have a fitted effect of over 60% in size; further: potency means the concentration at half of the fitted maximal effect; settings: P. falciparum in erythrocytes, SYBR Green DNA, 72 h; series mostly up to 28.7 µM
How it was run: (§1)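 Quantitative HTS: compounds pinned into medium, infected erythrocytes added (0.3% parasitemia, 2.5% hematocrit), 72 h culture at 37 C under 5% CO2. Saponin/Triton lysis with SYBR Green I, overnight RT, then fluorescence read.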

CP191 = assay: as above; settings: P. falciparum in erythrocytes, SYBR Green DNA, 72 h; series mostly up to 12.8 µM
How it was run: as §1

CP247 = assay: as above; settings: P. falciparum in erythrocytes, SYBR Green DNA, 72 h; series mostly up to 12.8 µM
How it was run: as §1

CP250 = assay: as above; settings: P. falciparum in erythrocytes, SYBR Green DNA, 72 h; series mostly up to 12.8 µM
How it was run: as §1

CP265 = assay: as above; settings: P. falciparum in erythrocytes, SYBR Green DNA, 72 h; series mostly up to 12.8 µM
How it was run: as §1

Dd2 = assay: as above; settings: P. falciparum in erythrocytes, SYBR Green DNA, 72 h; series mostly up to 12.8 µM
How it was run: as §1

FAB9 = assay: as above; settings: P. falciparum in erythrocytes, SYBR Green DNA, 72 h; series mostly up to 12.8 µM
How it was run: as §1

N140 = assay: as above; settings: P. falciparum in erythrocytes, SYBR Green DNA, 72 h; series mostly up to 12.8 µM
How it was run: as §1

PC15 = assay: as above; settings: P. falciparum in erythrocytes, SYBR Green DNA, 72 h; series mostly up to 12.8 µM
How it was run: as §1

PC49 = assay: as above; settings: P. falciparum in erythrocytes, SYBR Green DNA, 72 h; series mostly up to 12.8 µM
How it was run: as §1

[8] = biological target: Cytochrome P450 2C9 (Homo sapiens) (UniProt P11712); assay: qHTS Assay for Inhibitors and Substrates of Cytochrome P450 2C9 (AID 883); further: nearly all actives have a fitted effect of over 60% in size
Sequence of Cytochrome P450 2C9 (Homo sapiens) (P11712 whole entry, looked up): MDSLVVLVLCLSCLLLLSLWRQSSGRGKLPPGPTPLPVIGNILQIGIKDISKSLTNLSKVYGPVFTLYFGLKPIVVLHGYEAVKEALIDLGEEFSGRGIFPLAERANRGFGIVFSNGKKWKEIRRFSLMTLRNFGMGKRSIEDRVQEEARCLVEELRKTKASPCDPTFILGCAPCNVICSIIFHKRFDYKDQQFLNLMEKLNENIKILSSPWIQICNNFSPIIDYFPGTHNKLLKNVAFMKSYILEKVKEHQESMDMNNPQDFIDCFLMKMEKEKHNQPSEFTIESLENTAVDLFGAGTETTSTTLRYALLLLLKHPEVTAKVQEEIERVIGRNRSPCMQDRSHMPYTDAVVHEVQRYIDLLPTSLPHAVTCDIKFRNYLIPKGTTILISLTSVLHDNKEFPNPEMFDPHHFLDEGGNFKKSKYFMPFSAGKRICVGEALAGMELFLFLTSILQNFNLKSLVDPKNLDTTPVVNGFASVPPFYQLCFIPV
How it was run: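 Human CYP2C9 (10nM) hydroxylated Luciferin-H (100uM, at its KM) to luciferin in 25mM KPO4. Compound was preincubated 10 min at 37C, then NADPH regeneration started a 60 min reaction at 37C. Luminescence was read after detection reagent, normalized to 57uM sulphaphenazole.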

[9] = biological target: Cytochrome P450 2C19 (Homo sapiens) (UniProt P33261); assay: qHTS Assay for Inhibitors and Substrates of Cytochrome P450 2C19 (AID 899); further: nearly all actives have a fitted effect of over 60% in size; further: potency means the concentration at half of the fitted maximal effect
Sequence of Cytochrome P450 2C19 (Homo sapiens) (P33261 whole entry, looked up): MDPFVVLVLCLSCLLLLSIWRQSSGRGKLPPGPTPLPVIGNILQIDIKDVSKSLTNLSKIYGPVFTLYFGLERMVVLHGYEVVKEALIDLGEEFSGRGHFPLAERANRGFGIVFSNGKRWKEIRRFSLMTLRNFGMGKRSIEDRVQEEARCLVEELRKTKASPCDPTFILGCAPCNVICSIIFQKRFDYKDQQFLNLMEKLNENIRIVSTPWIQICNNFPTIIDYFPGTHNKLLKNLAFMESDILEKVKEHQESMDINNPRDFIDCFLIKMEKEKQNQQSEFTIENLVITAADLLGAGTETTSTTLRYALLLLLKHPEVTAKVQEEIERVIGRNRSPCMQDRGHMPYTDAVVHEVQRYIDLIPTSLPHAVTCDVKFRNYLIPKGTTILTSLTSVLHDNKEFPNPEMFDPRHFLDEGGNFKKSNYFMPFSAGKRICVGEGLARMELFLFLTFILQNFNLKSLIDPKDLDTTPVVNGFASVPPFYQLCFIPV
How it was run: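 Human CYP2C19 (5nM) with Luciferin-H EGE at 10uM (its KM) in 50mM KPO4 was preincubated with compound for 10 min at 37C. NADPH regeneration started a 60 min 37C reaction. Luciferin was read by luminescence, normalized to 57uM ketoconazole.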

[10] = biological target: Cytochrome P450 2D6 (Homo sapiens) (UniProt P10635); assay: qHTS Assay for Inhibitors and Substrates of Cytochrome P450 2D6 (AID 891); further: nearly all actives have a fitted effect of over 60% in size; further: potency means the concentration at half of the fitted maximal effect
Sequence of Cytochrome P450 2D6 (Homo sapiens) (P10635 whole entry, looked up): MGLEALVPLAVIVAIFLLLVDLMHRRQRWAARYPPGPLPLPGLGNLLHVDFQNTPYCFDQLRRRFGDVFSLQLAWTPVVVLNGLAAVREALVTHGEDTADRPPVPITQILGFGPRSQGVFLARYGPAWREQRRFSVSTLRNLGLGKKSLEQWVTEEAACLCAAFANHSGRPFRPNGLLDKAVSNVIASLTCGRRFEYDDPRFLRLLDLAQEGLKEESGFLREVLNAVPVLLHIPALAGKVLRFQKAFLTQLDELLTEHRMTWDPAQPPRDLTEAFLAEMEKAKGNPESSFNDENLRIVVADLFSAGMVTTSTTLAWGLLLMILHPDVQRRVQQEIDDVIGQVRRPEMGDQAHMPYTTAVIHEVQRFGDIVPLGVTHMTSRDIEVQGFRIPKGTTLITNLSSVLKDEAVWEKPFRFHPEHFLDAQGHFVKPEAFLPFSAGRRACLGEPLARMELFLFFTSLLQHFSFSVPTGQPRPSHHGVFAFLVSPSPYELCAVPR
How it was run: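 Luminescent read-out of luciferin formed by 5 nM human CYP2D6 demethylating 30 uM Luciferin-ME EGE (Km level) over 60 min at room temperature after NADPH regeneration addition. Data normalized to full inhibition by 1.43 uM quinidine.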

Measured: Potency

CCn1cc(C(=O)O)c(=O)c2cc(F)c(N3CCN[C@@H](C)C3)c(F)c21
not listed: [8] | [9] | [10]
inactive: all other assays above

Cc1cccc(C)c1OC[C@H](C)N
inactive: [8] | [1] | [2] | [3]

CN(C)c1ccc(-c2ccc3ncnc(NCc4ccccc4)c3c2)cc1
active: [9] 7940 nM

CN1C(=O)CC[C@@H]1c1cccnc1
inactive: [8] | [10] | [9] | [2] | [3]

c1ccc([C@@H]2CN3CCSC3=N2)cc1
inactive: [1] | [2] | [3]

NC(=O)c1cc[n+](CC2=C(C(=O)O)N3C(=O)[C@@H](NC(=O)[C@H](c4ccccc4)S(=O)(=O)[O-])[C@@H]3SC2)cc1
inactive: [1] | [3] | [4] | [5] | [6] | [7]
active: AS120 3160 nM | CP191 1410 nM | CP247 3550 nM | CP250 3980 nM | CP265 1410 nM | Dd2 1260 nM | FAB9 3160 nM | N140 1410 nM | PC15 1000 nM | PC49 3160 nM

O=C(c1ccccc1)c1ccc2n1CC[C@H]2C(=O)O
not listed: [5] | [8] | [9] | [10]
inactive: all other assays above

O=C(C1CCCCC1)N1CC(=O)N2CCc3ccccc3[C@@H]2C1
inactive: [8] | [10] | [4] | [5] | [6]
active: [7] 36100 nM

CCCN(CCC)C(=O)[C@@H](CCC(=O)O)NC(=O)c1ccccc1
not listed: [2] | [8] | [9] | [10]
inactive: all other assays above

C[C@@]12CC[C@@H]3c4ccc(O)cc4CC[C@H]3[C@H]1CC[C@H]2O
inactive: [8] | [10]

CC[C@]1(C)CC(=O)NC1=O
not listed: [2] | [8] | [9] | [10]
inactive: all other assays above

COc1ccccc1CN1CC[C@@]2(CCCN(C(=O)c3ccco3)C2)C1
active: [10] 501 nM

C[C@@](N)(Cc1ccc(O)c(O)c1)C(=O)O
inactive: [10] | [9] | [1] | [3]

c1ccc(Nc2ncnc3ccc(-c4ccc5c(c4)OCO5)cc23)cc1
active: [10] 126 nM

C[C@@H]1COc2c(N3CCN(C)CC3)c(F)cc3c(=O)c(C(=O)O)cn1c23
not listed: [8] | [9] | [10]
inactive: all other assays above

COc1cc(=O)n(C)c2c(OC[C@@H](O)C(C)(C)O)cccc12
inactive: [8] | [10] | [9] | [1] | [2] | [3]

N[C@H](C(=O)N[C@@H]1C(=O)N2C(C(=O)O)=C(Cl)CS[C@@H]12)c1ccccc1
inactive: [1] | [3]

CC(=O)OCC1=C(C(=O)O)N2C(=O)[C@@H](NC(=O)CSc3ccncc3)[C@@H]2SC1
not listed: [8] | [9] | [10]
inactive: all other assays above

O=C(O)/C=C\c1ccc(O)c(O)c1
inactive: [8] | [10] | [9]

COc1ccccc1OC[C@H](O)COC(N)=O
not listed: [1] | [2] | [3] | [8] | [9] | [10]
inactive: all other assays above

CC1(C)O[C@@H]2C[C@H]3[C@H]4C[C@H](F)C5=CC(=O)C=C[C@@]5(C)[C@@H]4[C@H](O)C[C@]3(C)[C@]2(C(=O)CO)O1
not listed: [1] | [2] | [3] | [8] | [10]
inactive: all other assays above

OCCN1CCN(CC/C=C2\c3ccccc3Sc3ccc(C(F)(F)F)cc32)CC1
active: [2] 5010 nM
inactive: [3]

CN1CCc2cccc3c2[C@@H]1Cc1ccc(O)c(O)c1-3
inactive: [10] | [2]

CC(C)COC[C@H](CN(Cc1ccccc1)c1ccccc1)N1CCCC1
active: [10] 15.8 nM
inactive: [1] | [2] | [3]

C[C@@H](C[N+](C)(C)C)OC(N)=O
inactive: [8] | [1] | [2] | [3]
